For this assay, the system named is Vero E6 infected with SARS-CoV-2. The assay is described as follows: SARS-CoV-2 infection rate relative to infected DMSO; higher = more infection, active = 60 or less. The note with it: 24 h.
As to `[N-]=[N+]=CC(=O)CC[C@H](N)C(=O)O` [6-diazo-5-oxo-L-norleucine] (10 µM), the SARS-CoV-2 infection rate is 93.5% (inactive). Consider `CC(C)N1Cc2cc(S(C)(=O)=O)ccc2N(CCN2CC=C(c3c[nH]c4cc(F)ccc34)CC2)S1(=O)=O` (10 µM), for which the SARS-CoV-2 infection rate was 97.5% (inactive).

For the molecule `COc1cccc(-n2nc(C(=O)O)cc2-c2ccc(C3CCCCC3)c(Cl)c2)c1` (10 µM), the SARS-CoV-2 infection rate is 102% (inactive).

Take `CC[C@H](CC[C@@H](C)[C@H]1CC[C@H]2[C@@H]3CC=C4C[C@@H](O)CC[C@]4(C)[C@H]3CC[C@]12C)C(C)C` [beta-Sitosterol] (10 µM): the SARS-CoV-2 infection rate is 99% (inactive). In the case of `C[N+]1(CCCCC[N+]2(C)CCCC2)CCCC1` [pentolinium] (10 µM) it was 102% (inactive).

In the case of `CCOC(=O)Nc1ccc(NCc2ccc(F)cc2)cc1N` [Retigabine] (10 µM), the SARS-CoV-2 infection rate is 106% (inactive).

Consider `CCCC(C)(COC(N)=O)COC(=O)NC(C)C` (stereo unspecified) (10 µM), for which the SARS-CoV-2 infection rate is 116% (inactive). In the case of `CC1CCc2c(N3CCC(O)CC3)c(F)cc3c(=O)c(C(=O)O)cn1c23` (stereo unspecified) [nadifloxacin] (10 µM) it was 106% (inactive).

`Clc1cccc(-c2nnnn2Cc2cccnc2)c1Cl` (10 µM): the SARS-CoV-2 infection rate is 99.5% (inactive). In the case of `N[C@@H](Cc1cc(I)c(Oc2ccc(O)c(I)c2)c(I)c1)C(=O)O` [liothyronine] (10 µM) it was 108% (inactive); in that of `CC(=O)Nc1nc2c(Oc3cc(-c4ccc(C(F)(F)F)cc4)ncn3)cccc2s1` (10 µM), 108% (inactive); in that of `C/C1=C/C[C@@H](/C(C)=C/c2csc(C)n2)OC(=O)C[C@H](O)C(C)(C)C(=O)[C@H](C)[C@@H](O)[C@@H](C)CCC1` [epothilone-D] (0.833333 µM), 107% (inactive). In the case of `CC(O)Cn1cnc2c1c(=O)n(C)c(=O)n2C` (stereo unspecified) [Proxyphylline] (10 µM) it was 97% (inactive); in that of `O=C(NCCN1CCN(c2ncccn2)CC1)C12CC3CC(CC(C3)C1)C2` [adatanserin] (10 µM), 109% (inactive); in that of `O=C(Nc1cccc2cccnc12)c1ccc(N2C(=O)[C@@H]3[C@H](C2=O)[C@H]2C=C[C@@H]3C2)cc1` (10 µM), 102% (inactive). Take `Cc1ccccc1-n1c(Cn2nc(-c3cccc(O)c3)c3c(N)ncnc32)nc2cccc(C)c2c1=O` (10 µM): the SARS-CoV-2 infection rate is 126% (inactive). The result for `O=C(NC1CCN(CCc2c[nH]c3ccccc23)CC1)c1ccccc1` [indoramin] (10 µM) reads 102% (inactive); that for `COc1cc2c(cc1OC)[C@@]13CCN4CC5=CCO[C@H]6CC(=O)N2[C@H]1[C@H]6[C@H]5C[C@H]43` [brucine] (10 µM), 105% (inactive); that for `CN(C)CCCO[C@@H]1[C@H]2OC(C)(C)O[C@H]2O[C@@H]1[C@H](O)CO` [amiprilose] (10 µM), 104% (inactive). In the case of `Cc1[nH]cnc1-c1ccc(Cl)cc1` [lofemizole] (10 µM) it was 102% (inactive); in that of `CNC(=O)CN1CCC(Oc2cc3c(Nc4cccc(Cl)c4F)ncnc3cc2OC)CC1` (0.833333 µM), 107% (inactive). Turning to `N#Cc1ccc(C2CCCc3cncn32)cc1` (stereo unspecified) [fadrozole] (10 µM), the SARS-CoV-2 infection rate was 102% (inactive). Regarding `CN1[C@@H]2C[C@@H](O)C[C@H]1[C@@H]1O[C@@H]12` [scopine] (10 µM), the SARS-CoV-2 infection rate was 93.5% (inactive). The result for `O=P(O)(O)C(O)(Cc1cccnc1)P(=O)(O)O` [risedronate] (10 µM) reads 89% (inactive). In the case of `O=C(Nc1c(Cl)cncc1Cl)c1ccc(OC(F)F)c(OCC2CC2)c1` [roflumilast] (10 µM) it was 97% (inactive); in that of `COC[C@H](NC(=O)c1cnc(C)s1)C(=O)N[C@@H](COC)C(=O)N[C@@H](Cc1ccccc1)C(=O)[C@@]1(C)CO1` [oprozomib] (0.833333 µM), 108% (inactive); in that of `N[C@H]1CCN(O)C1=O` (10 µM), 99.2% (inactive). As for `C[C@H](NC(=O)/C(C#N)=C/c1cccc(Br)n1)c1ccccc1` (0.833333 µM), the SARS-CoV-2 infection rate is 118% (inactive). The result for `NC(=O)NCCN1CCN(c2cccc(C(F)(F)F)c2)CC1` [fluprazine] (10 µM) reads 106% (inactive); that for `N#Cc1c(N)nc(SCc2csc(-c3ccc(Cl)cc3)n2)c(C#N)c1-c1ccc(OCCO)cc1` [capadenoson] (10 µM), 115% (inactive). The result for `Cn1nccc1Nc1nccc(-c2ccn([C@H](CO)c3ccc(Cl)c(F)c3)c(=O)c2)n1` (0.833333 µM) reads 106% (inactive).

The record behind these values is the supplement of paper PMC13380429.
